According to PubChem BioAssay AID593 (National Center for Advancing Translational Sciences (NCATS), 2007):
In all, about 59,000 compounds went through this assay and about 540 (0.92%) were called active. Inconclusive results (about 33%) are left out. The sample holds actives, similar compounds and a random draw of the others, so the mix is not that of the screen. Rule as the data show it: active = max fluorescein-equivalent concentration above about 10 nM; inconclusive = between about 1.1 nM and that limit; inactive = weaker than that.

assay: qHTS Assay for Spectroscopic Profiling in Fluorescein Spectral Region; settings: Compound autofluorescence, 480/540 nm; max fluorescein-equivalent concentration: hits give high values; outcome: fluorescein-equivalent
Description: NIH Molecular Libraries Screening Centers Network [MLSCN]
NIH Chemical Genomics Center [NCGC]
Occasionally, the artifactual effect may originate from the compound's own spectral or other biophysical properties which generally tend to track its assay concentration. Pre-screening/profiling the library with respect to the compounds' spectral properties should help one exclude false positives early on. While the most informative fluorescent profiling data set is obtained by performing a full excitation and emission scan of each well by using a monochromator-based plate reader, such an approach is practical only on a very limited scale as scanning each well requires long time. An alternative approach, applied here, is to perform plate reader scans using selected excitation and emission wavelength pairs to generate a multidimensional relational database that correlates compound concentration and the respective relative fluorescence intensity at a given wavelength set. A standard curve of fluorescein present on each plate as six-point concentration series, was used to compute a normalized fluorescence response, termed dye-equivalent concentration, for each compound at each concentration.
NCGC Assay Protocol Summary:
100 mM Tris buffer, pH 8.0
The wells in columns 1 through 4 of a Kalypsys polypropylene 1536-well compound plate were filled with standard solutions of fluorophore corresponding to the spectral region of interest. Solutions of Fluorescein were placed in the following wells: Q1, R1: 3 mM, Q2, R2: 300 uM, Q3, R3: 30 uM, Q4, R4: zero (DMSO), S1, T1: 3 uM, S2, T2: 900 nM, S3, T3: 300 nM, S4, T4: zero (DMSO).
Six uL of buffer were dispensed to 1536-well Greiner black plates. Compounds and dye standards (23 nL) were transferred via Kalypsys PinTool. The plates were incubated for 15 min at room temperature, and then read on ViewLux (Perkin-Elmer) High-throughput CCD imager using 480 nm and 540 nm excitation and emission filter set.
Keywords: NIH Roadmap, MLSCN, MLI, MLSMR, qHTS, NCGC, Fluorescein, Fluorescent Profiling.

Max fluorescein-equivalent concentration, inactive:
Cc1cc(NC(=O)Nc2ccccc2)n(-c2ccccc2)n1
COC(=O)c1c(NC(=O)CSc2nc3c(c(=O)n(C)c(=O)n3C)n2C(C)C)sc(C)c1C
Cc1ccc(C(c2nnnn2CS(=O)(=O)c2ccc(C)cc2)N2CCC(C(N)=O)CC2)cc1 (centres undefined)
CCOc1ccc2cc(C#N)c(SCC(=O)OC)nc2c1
CC(C)c1nc2oc3c(N4CCN(C)CC4)ncnc3c2c2c1CCC2
COc1cccc(Nc2ncc3ncc(=O)n(C4CC4)c3n2)c1
COc1cccc(-c2cc(NCCc3c[nH]c4ccc(OC)cc34)ncn2)c1
CCOC(=O)c1cc2sccc2n1Cc1ccc(C#N)cc1
Cc1ccc(C(=O)CSc2nc3ccccc3c(=O)n2N)o1
CC1(C)Cc2ccccc2-c2nnc(-c3cccc(O)c3)n21
C=CCn1c(C)cc(C(=O)CN2C(=O)c3ccccc3C2=O)c1C
O=C(N1CCOCC1)N1CCOCC1
CC1(C)S[C@@H]2[C@@H](NC(=O)[C@@H](N)c3ccccc3)C(=O)N2[C@H]1C(=O)O
COc1ccc2nc(NC3=NCN(CC4CCCO4)CN3)nc(C)c2c1 (centres undefined)
O=S(=O)(Nc1ccc2nc(-c3ccco3)[nH]c2c1)c1ccccc1
COc1ccc2[nH]c3cc4c(=O)c5cc(OC)ccc5[nH]c4cc3c(=O)c2c1
CCCn1c(SCC(=O)Nc2cccc(C(=O)OCC)c2)nnc1-c1ccoc1C
CC(=O)c1ccc(N2C(=NC(=O)C(C)C)SC3CS(=O)(=O)CC32)cc1 (centres undefined)
CN(C)/C=C1/Nc2ccccc2C1=O
CN1C(=O)C[C@H](c2ccccc2)C1=O
O=c1c(-c2ccc(F)cc2)nc2cnc(N3CCNCC3)nc2n1Cc1cccs1
Cc1cccc2cc(C#N)c(N3CCCC3)nc12
O=S(=O)(O)c1ccc(O)c2ncccc12.O=S(=O)(O)c1ccc(O)c2ncccc12.[Zn]
COc1ccc(OC)c([C@H](O)CNC(=O)CN)c1
CCCCOc1ccccc1/C=c1/sc2nc(-c3oc4ccccc4c3C)nn2c1=O
COCCNC(=O)C(C#N)c1nc2ccccc2nc1N1CCN(Cc2ccc3c(c2)OCO3)CC1 (centres undefined)
FC(F)(F)c1nnc2sc(-c3ccco3)nn12
CCOc1ccc2[nH]c(=O)c(CN(CCCO)C(C)=O)cc2c1
NCC(=O)[C@@H](O)[C@H](O)[C@H](O)CO
O=C(Nc1ccccc1F)C1C2C=CC3(O2)C1C(=O)N(c1cccnc1)C3C(=O)NC1CCCCC1 (centres undefined)
Cc1cc(C)c2[nH]c(=O)c(C(c3nnnn3Cc3ccc4c(c3)OCO4)N3CCCC3)cc2c1 (centres undefined)
CC(=O)/C(=N\N=C(N)N)c1ccccc1
CS(=O)(=O)N1CCC2(CCN(c3ccncc3)CC2)CC1
CCOc1ccc(NS(=O)(=O)c2ccc(OCC(=O)NCCCOC)cc2)cc1
Cc1cc(C(F)(F)F)nn1CC(=O)N1CCCC1
Fc1ccccc1CCNc1nnnn1-c1ccccc1
CCOC(=O)CSc1nc2sc3c(c2c(=O)[nH]1)CC(C)(C)OC3
CC(=O)c1cc(C#N)c(SCC(=O)C(C)(C)C)nc1C
Cc1ccsc1C(=O)OCC(=O)c1cc2ccccc2o1
CC(C)CC(=O)N=C1SC2CS(=O)(=O)CC2N1CCc1ccccc1 (centres undefined)
O=C(NCCc1ccco1)c1nn(Cc2ccccc2)c(=O)c2ccccc12
CC(=O)c1ccc(NC(=O)N[C@@H](Cc2ccccc2)C(=O)O)cc1
COC(=O)c1ccc2c(=O)n(CC3CCCO3)c(=S)[nH]c2c1 (centres undefined)
C=CCNC(=O)C12CC3CC(C1)CC(C(=O)NCC=C)(C3)C2
COc1ccccc1CCn1c(=O)c(-c2cn(C)c3ccccc23)nc2cncnc21
Cn1c(=O)c2[nH]c(NCC3CCCO3)nc2n(-c2ccccc2)c1=O (centres undefined)
O=c1[nH]c(-c2ccccc2)c(-c2ccccc2)[nH]1
COc1ccc(OCC(=O)OCC(=O)Nc2ccc(S(=O)(=O)N3CCCCC3)cc2)cc1
COc1cccc(Cn2c(=O)c(-c3cc(F)cc(F)c3)nc3cnc(OC)nc32)c1
COc1cccc(Cn2c(=O)c(CCc3ccccc3)nc3cnc(N(C)C)nc32)c1
CN1CCC2(CC1)CCN(S(=O)(=O)c1ccccc1)CC2
COc1ccc(-c2ccc(-c3noc(-c4ccncc4)n3)c(OC)n2)cc1
COCCCn1c2nc3ccccc3nc2c2c(=O)n(Cc3ccc(Cl)cc3)c(C)nc21
NC(=O)C1CCN(C(=O)c2ccc(C(F)(F)F)cc2)CC1
CC(Sc1nncs1)C(=O)NCc1ccc2c(c1)OCO2 (centres undefined)
S=c1[nH]nc(SCc2ccccc2Cl)c2[nH]cnc12
COc1cc(NS(=O)(=O)c2ccc(NC(C)=O)cc2)cc(OC)c1
N#CC1=C(N)Oc2n[nH]c(CSc3ccccc3)c2C12C(=O)Nc1ccccc12 (centres undefined)
Cn1c(SCC(=O)c2cccs2)nnc1-c1ccco1
CC[C@H](c1ccccc1)c1cc(C(C)(C)C)cc(C(C)(C)C)c1O
Oc1ccc2ccccc2c1C=NCc1c(O)ccc2ccccc12
COc1cccc(-c2nc(Nc3ccncc3)c3ccccc3n2)c1
CC(Sc1nc2ccccc2c(=O)n1Cc1ccco1)C(=O)c1ccccc1 (centres undefined)
CCOC(=O)c1sc(NC(=O)c2cc(S(=O)(=O)N3CCOCC3)ccc2C)nc1C
CCCOc1ccccc1-c1nc(SCCC(=O)O)n[nH]1
CC(=O)NS(=O)(=O)c1ccccc1
Oc1c(Br)cc(CN(Cc2cc(Br)c(O)c(Br)c2)C2CCCCC2)cc1Br
Cc1ccc(C)c(NC(=O)C2CC(=O)N(C(C)C)C2)c1 (centres undefined)
CCN(CC)S(=O)(=O)c1cccc(C(=O)Nc2cc(C)nn2-c2nc(C)cc(C)n2)c1
CC(C)c1ccc(-c2nn[nH]n2)cc1
COc1ccc(OC)c(S(=O)(=O)Nc2ccccc2F)c1
CC(C)NC(=O)N1CC[C@@]2(CCCN(C(=O)c3ccco3)C2)C1
CCC1=C(C(=O)OC)C(c2cc(OC)ccc2OC)C(C#N)=C(N)O1 (centres undefined)
CNC(=O)c1cc2c(ccc3ccccc32)oc1=N
COc1ccc(-c2nc(SCC(=O)N3CCOCC3)n[nH]2)cc1
Clc1ccc(C(c2ccc(Cl)cc2)n2cc[n+](C[C@@H](OCc3ccc(Cl)cc3Cl)c3ccc(Cl)cc3Cl)c2)cc1
COc1cccc(Cn2c(=O)c(C)nc3cnc(Oc4ccccc4)nc32)c1
COc1ccccc1N1CCN(Cc2nnnn2CCc2ccccc2)CC1
C[C@@H]1CC[C@H]2[C@H](C)[C@H]3[C@H](C[C@H]4[C@@H]5CC=C6C[C@@H](O)CC[C@@]6(C)[C@@H]5C[C@@H](O)[C@]34C)N2C1
O=C(O)[C@@H](S)[C@H](S)C(=O)O
CC1(C)C(=O)C2(CCCCC2)C(=O)OC1c1cccs1 (centres undefined)
CC1CN(C2CCN(C(=O)COc3ccccc3)CC2)CC(C)O1 (centres undefined)
CCN(CC)C(=O)C1CCC(C)(C(=O)O)C1(C)C (centres undefined)
CCNc1ncc2nc(CCc3ccccc3)c(=O)n(-c3ccc(OC)cc3)c2n1
O=c1[nH]nc(CSCc2ccccc2Cl)[nH]1
COc1ccccc1Cc1nc(-c2ccc(C)cc2)no1
CC(C)CSC[C@@H]1O[C@H](n2cnc3c(N)nccc32)[C@H](O)[C@@H]1O
CCOc1ccccc1Nc1nnc(SCC(=O)Nc2cc(C)on2)s1
CC(=O)c1cc2c(cc1N)OCO2
C[C@H]1O[C@@H](CC(=O)O)Cc2c1c(O)c1c(O)cc(-c3cc(=O)c4c(=O)c5c(c(=O)c=4c3=O)C[C@H](CC(=O)O)O[C@@H]5C)c(O)c1c2O
FC(F)(F)c1ccccc1-c1cc(NCc2ccccc2)ncn1
Nc1nc2c(ncn2[C@H]2CC[C@@H](CO)O2)c(=O)n1C(=O)c1ccccc1
COc1ccc(N2CCN(C(=O)CSc3nc4cc(OC)c(OC)cc4cc3C#N)CC2)cc1
CN(C)CCCn1c2ccccc2c2cnccc21
C/C=C1\C(=O)C[C@@H]2[C@@H]3CCC4=CC(=O)CC[C@@]4(C)[C@H]3CC[C@@]12C
Cc1ccc2nc(NCCCNC(=O)c3cnccn3)c(C#N)cc2c1
CCC1CCCCN1C(=O)Nc1cccc(NC(=O)N2CCCCC2CC)c1 (centres undefined)
COc1cccc(NC(=O)CN(C)S(=O)(=O)c2ccc(C)cc2)c1
CC1(C)Cc2cccc(OCC(=O)Nc3nccs3)c2O1
Cc1ccc2c(c1)C(O)(CC(=O)c1cccnc1)C(=O)N2 (centres undefined)
CCn1c(COc2ccc(OC)cc2)nnc1SCC(=O)Nc1cc(OC)ccc1OC
O=C(Nc1ccc(S(=O)(=O)N2CCCCC2)cc1)c1cnccn1

Max fluorescein-equivalent concentration, active:
Nc1ccc2c3c(cccc13)C(=O)NC2=O 2000 nM
COc1ncnc2c1N=C1CC(C)(C)CC(N)=C1S2 47 nM
O=c1[nH]c(=O)c2nc3ccccc3nc2[nH]1 62 nM
CCCN1CC=C2C(C#N)=C(N)C(C#N)(C#N)C(c3cc(OC)ccc3OC)C2C1 (centres undefined) 10 nM
O=C(O)c1c(Br)c(Br)c(Br)c(Br)c1C1c2ccc(O)cc2Oc2cc(O)ccc21 320 nM
CCOc1ccc2nc(N3CCCN(C(=O)Nc4ccccc4C)CC3)c(C#N)cc2c1 29 nM
CC[N+](C)(CC)CCC[n+]1c(-c2ccccc2)c2cc(N)ccc2c2ccc(N)cc21 18 nM
